Entries with a potency or affinity are not part of this list. Results filed as inconclusive are left out. The source made the active and inactive calls.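 How the source made its calls: active means in every test run, a fitted half-maximal concentration for signal decrease at or below twice the highest tested concentration; inconclusive means runs disagree, flat 30 to 70% decrease, or poor fit; inactive means the rest.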

The assay can be described thus: activation of miR-122 Renilla sensor silencing – cell-based, Huh7 psiCHECK-miR122, Renilla luciferase, cherry-picked, dose response (AID 651956). To be noted: Huh7 psiCHECK-miR122 Renilla luciferase reporter, 48 h; series mostly up to 35 µM. For orientation: A reporter such as luciferase makes a cellular process visible.
`Cc1ccc(OCC(O)Cn2c(=N)n(Cc3ccccc3)c3ccccc32)cc1` (centres undefined): the outcome was inactive.
Take `COCC(=O)Nc1ccc2c(c1)C(=O)N(C)[C@@H]1CC[C@@H](CC(=O)NCCCN(C)C)O[C@@H]1CO2`: the call was inactive.
Then `CCCNC(=O)Nc1ccc2c(c1)C(=O)N(C)[C@@H]1CC[C@@H](CC(=O)NCC3CCCCC3)O[C@H]1CO2`, with “inactive”.
Consider `CCC(=O)N(C)C[C@@H]1[C@@H](c2ccccc2)[C@H](CO)N1Cc1cccnc1`, for which the compound was classed as inactive.

The values are drawn from PubChem BioAssay AID651956 (Broad Institute, 2012).
